The panel holds about 83,000 compounds, 20% with a hit somewhere; the sample as a whole holds those more often.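 In brief: 96-well plates, 48 h treatment, single concentration, percent growth endpoint.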 Unmarked numbers belong to inactive results. The source made the active and inactive calls. Rule for the calls: active = growth percent below 10; inactive = the rest.

Common to all, as to assay: NCI-60 one-dose screen, 48 h (100 = growth as untreated, 0 = no growth, -100 = all killed)
In assay [1] the test system is HCT-15 colon. The conditions noted are these: 10 µM unless noted.
In assay [2] the test system is HT29 colon. The settings on record: 10 µM unless noted.
In assay [3] the test system is SNB-75 CNS. The settings on record: 10 µM unless noted.
The test system of assay [4] is SNB-19 CNS. The settings on record: 10 µM unless noted.
In assay [5] the test system is U251 CNS. The settings on record: 10 µM unless noted.
Assay [6] concerns PC-3 prostate. The conditions noted are these: 10 µM unless noted.
Assay [7] deals with SK-MEL-5 melanoma. The conditions noted are these: 10 µM unless noted.
The subject of assay [8] is UACC-62 melanoma. The conditions noted are these: 10 µM unless noted.
Assay [9] has as its system LOX IMVI melanoma. The conditions noted are these: 10 µM unless noted.
Assay [10] deals with SK-MEL-28 melanoma. The settings on record: 10 µM unless noted.
Assay [11] has as its system SK-MEL-2 melanoma. The settings on record: 10 µM unless noted.
Assay [12] concerns EKVX NSCLC. The conditions noted are these: 10 µM.
In assay [13] the test system is SN12C renal. The settings on record: 10 µM unless noted.
For assay [14], the system named is UO-31 renal. The conditions noted are these: 10 µM unless noted.
For assay [15], the system named is TK-10 renal. The settings on record: 10 µM unless noted.
Assay [16] deals with ACHN renal. The conditions noted are these: 10 µM unless noted.
The subject of assay [17] is CAKI-1 renal. The settings on record: 10 µM unless noted.
Assay [18] has as its system A498 renal. The conditions noted are these: 10 µM unless noted.
Assay [19] deals with CCRF-CEM leukemia. The conditions noted are these: 10 µM.
The subject of assay [20] is MOLT-4 leukemia. The settings on record: 10 µM unless noted.

Regarding `C#CCCCCCCC[C@@H]1OC(=O)[C@H]([C@@H](C)CC)NC(=O)[C@@H]([C@@H](C)CC)NC(=O)CC(=O)[C@@H]1C`, the growth was 97.3% in [1]; 122% in assay [2]; 80.9% in assay [3]; 97.6% in assay [4]; 105% in assay [5]; 90.8% in assay [6]. In addition, the growth in [7] was 102%; in assay [8] it was 83%; in [9], 92%; in assay [10], 109%; in [11], 107%; in [12], 93.4%. For the same molecule, the growth was 94.9% in assay [13]; 60.9% in assay [14]; 141% in assay [15]; 86.8% in assay [16]; 69.8% in assay [17]; 86.6% in assay [18]. Besides, the figures for the growth in assay [19] and in assay [20] were 93% and 87.2%, respectively.

Consider `C#CCCCCCCC[C@@H]1OC(=O)[C@H]([C@@H](C)CC)NC(=O)[C@H]([C@@H](C)CC)NC(=O)CC(=O)[C@@H]1C`, for which the growth in assay [1] is 98.2%; in assay [2], 115%; in assay [3] it was 76.1%; in [4], 97.7%; in assay [5] it was 103%; in assay [6], 85.9%. For the same molecule, the growth in [7] is 101%; in assay [8] it was 88.7%; in assay [9], 92.1%; in assay [10] it was 108%; in [11], 106%; in assay [12] it was 97.8%. For the same molecule, the growth in assay [13] was 98.5%; in assay [14], 67.3%; in assay [15], 117%; in [16], 94%; in assay [17], 71.4%; in assay [19], 89.8%. Moreover, the growth in assay [20] is 80.3%.

Regarding `CCS(=O)(=O)N[C@@H]1O[C@H](COC(C)=O)C(OC(C)=O)[C@H](OC(C)=O)C1OC(C)=O` (some centres not stated), the growth in [1] was 93.8%; in [2] it was 102%; in [3] it was 93.9%; in [4] it was 115%; in assay [5], 97.7%; in assay [6], 102%. Besides, the growth was 105% in assay [7]; 110% in [8]; 92.8% in assay [9]; 108% in assay [10]; 106% in [11]; 99.1% in [12]. Besides, the growth in [13] was 112%; in [14] it was 94.6%; in assay [15], 97.4%; in assay [16], 101%; in assay [17] it was 94.8%; in assay [20], 106%.

Regarding `N#CC1=C(N2CCOCC2)NC2c3ccccc3Sc3ccccc3N2C1=N` (configuration not stated), the growth in assay [1] is 104%; in [2] it was 104%; in [3], 94.1%; in assay [4], 107%; in [5] it was 98.7%; in assay [6], 88.8%. The growth in assay [7] was 90.3%; in [8], 87.4%; in [9] it was 94.2%; in assay [10], 93.9%; in assay [11], 108%; in [12], 92.8%. Moreover, the growth in [13] is 103%; in assay [14], 72.9%; in [15], 96.9%; in [16], 91.5%; in assay [17], 94%; in [19], 82.7%. Further, the growth in assay [20] was 120%.

Regarding `CCCCCc1ccnc(CC(=O)c2ccc(OC)cc2)c1`, the growth in assay [1] is 99.7%; in [2] it was 70.5%; in assay [3], 85.7%; in assay [4], 97.8%; in [5] it was 88.7%; in assay [6], 76.1%. For the same molecule, the growth is 79.4% in [7]; 89.5% in assay [8]; 85% in assay [9]; 104% in [10]; 98.2% in assay [11]; 92.5% in [12]. Besides, the growth in [13] was 91.8%; in assay [14] it was 79.6%; in [15], 82%; in assay [16] it was 93.2%; in [17] it was 104%; in assay [19], 87.8%. In addition, the growth in assay [20] is 98.7%.

In the case of `COc1ccc(Oc2[nH]n(C3=Nc4ccccc4Sc4ccccc43)c(=O)c2C#N)cc1`, the growth in assay [1] is 101%; in [2] it was 113%; in assay [3] it was 121%; in assay [4] it was 101%; in assay [5] it was 107%; in assay [6], 82.8%. The growth in assay [7] is 84.8%; in [8] it was 69.9%; in assay [9] it was 95.3%; in assay [10], 108%; in [11], 101%; in assay [12], 94.4%. Also, the growth in [13] was 102%; in [14] it was 87.9%; in assay [15] it was 108%; in assay [16], 89.5%; in assay [17] it was 92.4%; in assay [19], 92.8%. Moreover, in assay [20], the growth was 107%.

As for `N#Cc1c(N)nc(Nc2nc3ccccc3[nH]2)nc1-c1ccc(Cl)cc1`, the growth in assay [1] is 109%; in [2] it was 95.4%; in assay [3], 95.1%; in [4] it was 107%; in assay [5], 97.6%; in [6] it was 94.8%. The growth in assay [7] is 99.9%; in assay [8], 113%; in [9], 96.2%; in [10] it was 115%; in assay [11], 114%; in assay [12], 109%. The growth in assay [13] is 111%; in assay [14], 82.8%; in assay [15], 109%; in assay [16], 101%; in assay [17], 86.9%; in assay [19], 95.9%. Also, in assay [20], the growth was 84.7%.

For `O=C(C(=O)N1CCOCC1)c1ccc(O[C@H]2O[C@H](CO)[C@@H](O)[C@H](O)[C@@H]2O)cc1`, the growth is 97.4% in assay [1]; 93.4% in assay [2]; 100% in [3]; 109% in [4]; 104% in [5]; 88.8% in [6]. Besides, the growth in assay [7] is 97.4%; in assay [8] it was 97.1%; in [9], 102%; in assay [10], 117%; in assay [11] it was 107%; in [12], 116%. The growth in assay [13] was 101%; in [14], 91.5%; in assay [15], 103%; in assay [16], 95%; in [17], 100%; in assay [19] it was 109%. Besides, in assay [20], the growth was 103%.

On to `COc1ccc(C(O)(c2ccccc2)C(C(=O)O)c2ccccc2)cc1` (configuration not stated), for which the growth was 107% in assay [1]; 91.3% in assay [2]; 94.6% in assay [3]; 96.9% in assay [4]; 116% in assay [5]; 85.8% in assay [6]. For the same molecule, the growth is 102% in assay [7]; 93.6% in assay [8]; 96.7% in assay [9]; 112% in assay [10]; 104% in assay [11]; 111% in assay [12]. In addition, the growth in assay [13] is 100%; in [14], 81.6%; in assay [15], 105%; in assay [16], 106%; in assay [17], 102%; in assay [19], 102%. Further, the growth in assay [20] is 102%.

Consider `CCCC(C)c1cc(Cc2cc(Cl)cc(Cl)c2O)c(O)c(Cc2cc(Cl)cc(Cl)c2O)c1` (configuration not stated), for which the growth in assay [1] is 6.15% (active); in [2] it was 14.4%; in [3], 12.2%; in [4] it was 24.2%; in [5], 7.55% (active); in assay [6], 3.76% (active). The growth in [7] is -58.5% (active); in [8] it was -5.72% (active); in [9], 5.31% (active); in assay [10], 8.03% (active); in assay [11], 1.41% (active); in assay [12], 6.21% (active). Also, the growth is 5.5% (active) in assay [13]; 6.1% (active) in assay [14]; 17.4% in assay [15]; 0.12% (active) in assay [16]; 15.6% in [17]; 6.76% (active) in [19]. The growth in assay [20] was -8.73% (active).

`O=C(O)CC1Cc2ccccc2C1C(=O)O` (configuration not stated): the growth in assay [1] is 101%; in [2] it was 106%; in assay [3], 92.4%; in assay [4], 95%; in assay [5], 103%; in [6], 94.5%. In addition, the growth in [7] was 103%; in assay [8], 97.3%; in assay [9], 91.7%; in assay [10], 109%; in assay [11] it was 101%; in [12], 105%. For the same molecule, the growth is 95.2% in assay [13]; 79.6% in assay [14]; 96.5% in assay [15]; 109% in [16]; 104% in assay [17]; 85.7% in assay [19]. For the same molecule, the growth in [20] is 82.3%.

Regarding `N#CCCCCCCCCCCC#N`, the growth in assay [1] was 99.4%; in assay [2], 95.7%; in assay [3], 103%; in assay [4] it was 109%; in [5] it was 105%; in assay [6], 95.8%. In addition, the growth in assay [7] was 110%; in assay [8], 101%; in assay [9], 99.4%; in assay [10] it was 111%; in assay [11], 108%; in assay [12], 97%. The growth in assay [13] was 105%; in [14] it was 92.9%; in [15], 92.4%; in [16], 107%; in assay [17], 95.2%; in assay [19] it was 97.5%. In addition, in assay [20], the growth was 105%.

With `COc1ccc(-c2nc(SCC(C)C)nc(Nc3ccccc3)c2C#N)cc1`, the growth in [1] was 83.4%; in [2], 78.9%; in assay [3], 89%; in assay [4], 81.3%; in assay [5], 50.5%; in [6] it was 86.9%. Also, the growth in assay [7] was 96.7%; in assay [8], 88.1%; in [9], 80.1%; in [10], 112%; in assay [11], 111%; in [12], 85%. Moreover, the growth in assay [13] was 60.2%; in assay [14], 56.8%; in [15] it was 46.9%; in [16], 27.4%; in [18] it was 75.2%; in assay [19], 64.6%. Besides, the growth in assay [20] is 88.2%.

These data come from PubChem BioAssay (NCI).
